Data as given in PubChem BioAssay (NCI).
The panel holds about 79,000 compounds, 15% with a hit somewhere; the sample as a whole holds those more often. The source made the active and inactive calls. No stated cut-off is given here; in the data, active means growth inhibition above about 70%; inactive means the rest.

Assays:
[1] = NCI Yeast Anticancer Drug Screen. Data for the rad52 strain (AID 147);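 further: 0% = growth of vehicle-treated control cultures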; conditions: S. cerevisiae rad52 mutant growth inhibition, stronger effect = higher value
Procedure, shortened: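 Genetically altered yeast (DNA damage repair defect) treated with compound; inhibition calculated relative to vehicle.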

[2] = NCI Yeast Anticancer Drug Screen. Data for the wt1 strain (AID 149);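 further: 0% = growth of vehicle-treated wt1 cultures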; conditions: S. cerevisiae wt1 strain (SPY 50644) growth inhibition, stronger effect = higher value
Procedure, shortened: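 Compounds are added to wt1 yeast cultures. Growth is then measured. Inhibition is expressed relative to vehicle-treated controls.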

[3] = NCI Yeast Anticancer Drug Screen. Data for the rad50EPP+ strain (AID 151);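 further: 0% = growth of vehicle-treated control cultures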; conditions: S. cerevisiae rad50 mutant strain, stronger effect = higher value
Procedure, shortened: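 Strain rad50EPP+; compound exposure; % growth inhibition vs vehicle.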

[4] = NCI Yeast Anticancer Drug Screen. Data for the mgt1 strain (AID 153); conditions: S. cerevisiae mgt1 mutant growth inhibition, stronger effect = higher value
Procedure, shortened: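 Read-out: yeast growth inhibition vs vehicle control. Strain mgt1, drawn from a panel altered in DNA damage repair or cell cycle control.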

[5] = NCI Yeast Anticancer Drug Screen. Data for the rad50 strain (AID 155);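 further: 0% = growth of vehicle-only cultures of the same strain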; conditions: S. cerevisiae rad50 strain growth inhibition, stronger effect = higher value
Procedure, shortened: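 Inhibition values express reduced yeast growth in compound-treated cultures relative to vehicle-treated controls.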

[6] = NCI Yeast Anticancer Drug Screen. Data for the mec2-1 strain (AID 157); conditions: S. cerevisiae mec2-1 strain, stronger effect = higher value
Procedure, shortened: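 Cells of the genetically defined mec2-1 yeast strain are incubated with test compound. Inhibition of growth is calculated against vehicle-treated controls.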

[7] = NCI Yeast Anticancer Drug Screen. Data for the rad14 strain (AID 159);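 further: 0% = growth of vehicle-treated control cultures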; conditions: S. cerevisiae rad14 strain growth inhibition, stronger effect = higher value
Procedure, shortened: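 A mutant yeast strain defective in DNA damage repair is treated with compound; inhibition of its growth is scored against untreated, vehicle-exposed cultures.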

[8] = NCI Yeast Anticancer Drug Screen. Data for the sgs1 mgt1 strain (AID 161);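 further: 0% = growth of cultures given vehicle only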; conditions: S. cerevisiae sgs1 mgt1 strain, stronger effect = higher value
Procedure, shortened: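 Test agents were incubated with a DNA-repair-mutant yeast strain. Growth was then read and compared against vehicle-treated controls.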

[9] = NCI Yeast Anticancer Drug Screen. Data for the CLN2oe strain (AID 163);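 further: 0% = growth of vehicle-only control cultures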; conditions: S. cerevisiae CLN2oe strain, stronger effect = higher value
Procedure, shortened: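 Strain altered in cell-cycle control, incubated with compound; growth compared to solvent-treated controls.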

[10] = NCI Yeast Anticancer Drug Screen. Data for the cln2 rad14 strain (AID 165);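 further: 0% = growth equal to vehicle treated cultures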; conditions: S. cerevisiae cln2 rad14 strain, stronger effect = higher value
Procedure, shortened: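 The screen exposed genetically defined yeast (cln2 rad14) to test compounds and scored growth inhibition relative to vehicle-treated controls.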

[11] = NCI Yeast Anticancer Drug Screen. Data for the bub3 strain (AID 167); conditions: S. cerevisiae bub3 mutant strain, stronger effect = higher value
Procedure, shortened: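 Steps: expose the mutant yeast strain to compound; grow alongside vehicle-treated cultures; measure growth; express inhibition against the vehicle cultures.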

[12] = NCI Yeast Anticancer Drug Screen. Data for the wt2 strain (AID 169);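 further: 0% = growth of vehicle-treated yeast cultures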; conditions: S. cerevisiae wt2 strain growth inhibition, stronger effect = higher value
Procedure, shortened: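 Steps: yeast strain treated with compound; growth recorded; inhibition calculated relative to cultures given vehicle alone.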

[13] = NCI Yeast Anticancer Drug Screen. Data for the mlh1 strain (AID 171);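 further: 0% = growth of vehicle-treated control cultures of the same strain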; conditions: S. cerevisiae mlh1 strain growth inhibition, stronger effect = higher value
Procedure, shortened: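 Yeast screen: mutant strain plus compound, growth scored against vehicle control wells.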

[14] = NCI Yeast Anticancer Drug Screen. Data for the sgs1 strain (AID 173);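 further: 0% = growth of vehicle-only control cultures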; conditions: S. cerevisiae sgs1 mutant, stronger effect = higher value
Procedure, shortened: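 Inhibition of yeast growth served as the measure. The mutant strain was treated with each compound, and growth was normalised to cultures receiving vehicle alone.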

[15] = NCI Yeast Anticancer Drug Screen. Data for the mlh1 rad18 strain (AID 175); conditions: S. cerevisiae mlh1 rad18 strain growth inhibition, stronger effect = higher value
Procedure, shortened: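 Compound-treated yeast growth, normalised to vehicle controls. Strain bears defined DNA repair mutations.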

[16] = NCI Yeast Anticancer Drug Screen. Data for the rad18 strain (AID 177); conditions: S. cerevisiae rad18 mutant growth inhibition, stronger effect = higher value
Procedure, shortened: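 Inhibition values reflect reduced yeast growth compared with vehicle-treated controls, using a strain engineered with a DNA damage repair defect.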

[17] = at 5.0 µM (retest, dose inferred, filed as 0.5)
[18] = at 50.0 µM (retest, dose inferred, filed as 5.0)

Measured: growth inhibition

NC(N)=NS(=O)(=O)c1ccc(Nc2c3ccccc3nc3c(C(=O)NCCO)cccc23)cc1
active: [1]; at 100.0 µM 82% | [5]; [18] 73% | [5]; at 100.0 µM 73% | [16]; at 100.0 µM 77%
inactive: [1]; at 1.2 µM 1% | [1]; at 3.7 µM 3% | [1]; at 11.0 µM 4% | [1]; at 33.0 µM 17% | [2]; at 1.2 µM 1% | [2]; at 3.7 µM 1% | [2]; at 11.0 µM 2% | [2]; at 33.0 µM -1% | [2]; at 100.0 µM 5% | [3]; at 1.2 µM -1% | [3]; at 3.7 µM -5% | [3]; at 11.0 µM -5% | [3]; at 33.0 µM 5% | [3]; at 100.0 µM 37% | [4]; at 1.2 µM -1% | [4]; at 3.7 µM -4% | [4]; at 11.0 µM -3% | [4]; at 33.0 µM 12% | [4]; at 100.0 µM 38% | [5]; at 1.2 µM 0% | [5]; at 3.7 µM 0% | [5]; [17] -11% | [5]; at 11.0 µM 3% | [5]; at 33.0 µM 16% | [5]; at 50.0 µM 69.4% | [6]; at 1.2 µM -3% | [6]; at 3.7 µM 0% | [6]; [17] -4% | [6]; at 11.0 µM -2% | [6]; at 33.0 µM 1% | [6]; [18] -2% | [6]; at 50.0 µM -21.9% | [6]; at 100.0 µM 33% | [7]; at 1.2 µM 0% | [7]; at 3.7 µM -1% | [7]; at 11.0 µM -2% | [7]; at 33.0 µM 2% | [7]; at 100.0 µM 17% | [8]; [17] 2% | [8]; [18] 20% | [8]; at 50.0 µM 20.4% | [9]; at 1.2 µM 2% | [9]; at 3.7 µM 0% | [9]; at 11.0 µM 4% | [9]; at 33.0 µM -6% | [9]; at 100.0 µM 11% | [10]; [17] 16% | [10]; [18] 17% | [10]; at 50.0 µM -5.1% | [11]; at 1.2 µM -4% | [11]; at 3.7 µM -1% | [11]; [17] -12% | [11]; at 11.0 µM -4% | [11]; at 33.0 µM -4% | [11]; [18] 33% | [11]; at 50.0 µM -1.35% | [11]; at 100.0 µM 7% | [12]; at 1.2 µM 0% | [12]; at 3.7 µM 0% | [12]; at 11.0 µM 1% | [12]; at 33.0 µM 0% | [12]; at 100.0 µM 20% | [13]; at 1.2 µM -2% | [13]; at 3.7 µM 0% | [13]; at 11.0 µM 1% | [13]; at 33.0 µM 1% | [13]; at 100.0 µM 48% | [14]; at 1.2 µM -1% | [14]; at 3.7 µM 0% | [14]; at 11.0 µM 0% | [14]; at 33.0 µM 5% | [14]; at 100.0 µM 43% | [15]; [17] -1% | [15]; [18] 40% | [15]; at 50.0 µM 46% | [16]; at 1.2 µM -1% | [16]; at 3.7 µM 0% | [16]; at 11.0 µM 9% | [16]; at 33.0 µM 7%

O=C(O)C1CC(c2ccccc2)=NN1c1ccccc1 (stereo unspecified)
active: [1]; at 100.0 µM 95% | [2]; at 100.0 µM 93% | [4]; at 100.0 µM 95% | [5]; [18] 84% | [5]; at 100.0 µM 95% | [6]; [18] 84% | [6]; at 100.0 µM 92% | [7]; at 100.0 µM 97% | [9]; at 100.0 µM 97% | [11]; [18] 78% | [11]; at 100.0 µM 94% | [12]; at 100.0 µM 98% | [13]; at 100.0 µM 96% | [14]; at 100.0 µM 96% | [15]; [18] 96% | [15]; at 50.0 µM 85.2% | [16]; at 100.0 µM 96%
inactive: [1]; at 1.2 µM -28% | [1]; at 3.7 µM -9% | [1]; at 11.0 µM 4% | [1]; at 33.0 µM 58% | [2]; at 1.2 µM -60% | [2]; at 3.7 µM -56% | [2]; at 11.0 µM -50% | [2]; at 33.0 µM -11% | [3]; at 1.2 µM -17% | [3]; at 3.7 µM -17% | [3]; at 11.0 µM -9% | [3]; at 33.0 µM -3% | [3]; at 100.0 µM 51% | [4]; at 1.2 µM -48% | [4]; at 3.7 µM -56% | [4]; at 11.0 µM -41% | [4]; at 33.0 µM -1% | [5]; at 1.2 µM -10% | [5]; at 3.7 µM -11% | [5]; [17] 27% | [5]; at 11.0 µM -1% | [5]; at 33.0 µM 33% | [5]; at 50.0 µM 19.4% | [6]; at 1.2 µM -45% | [6]; at 3.7 µM -53% | [6]; [17] 27% | [6]; at 11.0 µM -42% | [6]; at 33.0 µM -43% | [6]; at 50.0 µM 59.8% | [7]; at 1.2 µM -19% | [7]; at 3.7 µM -15% | [7]; at 11.0 µM -18% | [7]; at 33.0 µM 28% | [8]; [17] -12% | [8]; [18] 25% | [8]; at 50.0 µM 58.6% | [9]; at 1.2 µM -5% | [9]; at 3.7 µM 17% | [9]; at 11.0 µM 22% | [9]; at 33.0 µM 29% | [10]; [17] -15% | [10]; [18] -61% | [10]; at 50.0 µM 62.8% | [11]; at 1.2 µM -28% | [11]; at 3.7 µM -22% | [11]; [17] -7% | [11]; at 11.0 µM -20% | [11]; at 33.0 µM -10% | [11]; at 50.0 µM 46% | [12]; at 1.2 µM -38% | [12]; at 3.7 µM -46% | [12]; at 11.0 µM -36% | [12]; at 33.0 µM 0% | [13]; at 1.2 µM -31% | [13]; at 3.7 µM -14% | [13]; at 11.0 µM -9% | [13]; at 33.0 µM 8% | [14]; at 1.2 µM -29% | [14]; at 3.7 µM -34% | [14]; at 11.0 µM -16% | [14]; at 33.0 µM 20% | [15]; [17] 52% | [16]; at 1.2 µM -38% | [16]; at 3.7 µM -37% | [16]; at 11.0 µM -12% | [16]; at 33.0 µM 26%
